Test results as given in PubChem BioAssay (EPA / NIEHS).
A structure can be active in one record and inactive in another. The source made the active and inactive calls. Rule for the calls: active = hit-call score of the fitted dose curve at least 0.9, where 1 is the maximum; inactive = score below 0.9.

Key:
[1] = read-out: Forkhead box O1 (FOXO1), FOXO1 (gene 2308); test: LTEA_HepaRG_FOXO1: Life Technologies and Expression Analysis (LTEA) Assay for Forkhead box O1 (FOXO1) using HepaRG (AID 2283456); conditions: mRNA level, 48 h; actives raise or lower the signal
Method in brief: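 FOXO1 transcript quantified by qRT-PCR after 48 h chemical exposure (top 100 uM, half-log steps, 0.5% DMSO) of HepaRG cells, housekeeping-normalized (ACTB/GAPDH/POLR2A). Changes fitted in both directions relative to vehicle.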

[2] = read-out: growth arrest and DNA damage 45 (GADD45A), GADD45A (gene 1647); test: LTEA_HepaRG_GADD45A: Life Technologies and Expression Analysis (LTEA) Assay for growth arrest and DNA damage 45 (GADD45A) using HepaRG (AID 2283458); conditions: mRNA level, 48 h; actives raise or lower the signal
Method in brief: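 HepaRG, 48 h exposure, 8 conc. (top 100 uM, half-log steps), 0.5% DMSO vehicle, duplicates. Read-out: qRT-PCR mRNA level, housekeeping-normalized (ACTB/GAPDH/POLR2A). Curves fit bidirectionally vs DMSO baseline.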

[3] = read-out: Forkhead box O3 (FOXO3), FOXO3 (gene 2309); test: LTEA_HepaRG_FOXO3: Life Technologies and Expression Analysis (LTEA) Assay for Forkhead box O3 (FOXO3) using HepaRG (AID 2283459); conditions: mRNA level, 48 h; actives raise or lower the signal
Method in brief: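 FOXO3 transcript measured by qRT-PCR (normalized to ACTB, GAPDH, POLR2A) after 48 h exposure of HepaRG cells in serum-free induction medium. Duplicates, eight half-log concentrations up to 100 uM, 0.5% DMSO; gain or loss fitted against DMSO.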

[4] = read-out: growth arrest and DNA damage 45 (GADD45B), GADD45B (gene 4616); test: LTEA_HepaRG_GADD45B: Life Technologies and Expression Analysis (LTEA) Assay for growth arrest and DNA damage 45 (GADD45B) using HepaRG (AID 2283461); conditions: mRNA level, 48 h; actives raise or lower the signal
Method in brief: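 Differentiated human HepaRG cells in serum-free induction medium exposed 48 h in duplicate to eight concentrations, top 100 uM, half-log steps, 0.5% DMSO. GADD45B mRNA by TaqMan qRT-PCR, normalized to ACTB, GAPDH, POLR2A; bidirectional fit versus DMSO.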

[5] = read-out: ABC Transporter (ABCC3), ABCC3 (gene 8714); test: LTEA_HepaRG_ABCC3: Life Technologies and Expression Analysis (LTEA) Assay for ABC Transporter (ABCC3) using HepaRG (AID 2283462); conditions: mRNA level, 48 h; actives raise or lower the signal
Method in brief: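 Differentiated human HepaRG cells exposed 48 h in serum-free induction medium, 0.5% DMSO vehicle, 8-point half-log series to 100 uM in duplicate. ABCC3 mRNA by qRT-PCR, normalised to ACTB, GAPDH, POLR2A; bidirectional fit vs DMSO.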

[6] = read-out: ABC Transporter (ABCB11), ABCB11 (gene 8647); test: LTEA_HepaRG_ABCB11: Life Technologies and Expression Analysis (LTEA) Assay for ABC Transporter (ABCB11) using HepaRG (AID 2283463); conditions: mRNA level, 48 h; actives raise or lower the signal
Method in brief: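 ABCB11 transcript levels quantified by TaqMan qRT-PCR against three housekeeping genes after 48 h chemical exposure of HepaRG cultures. Concentrations up to 100 uM in half-log steps, 0.5% DMSO vehicle; both induction and suppression scored.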

[7] = read-out: ABC Transporter (ABCC2), ABCC2 (gene 1244); test: LTEA_HepaRG_ABCC2: Life Technologies and Expression Analysis (LTEA) Assay for ABC Transporter (ABCC2) using HepaRG (AID 2283464); conditions: mRNA level, 48 h; actives raise or lower the signal
Method in brief: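 Differentiated HepaRG cells in serum-free induction medium exposed 48 h to eight half-log concentrations up to 100 uM, 0.5% DMSO, in duplicate. ABCC2 mRNA measured by qRT-PCR (TaqMan, Fluidigm), normalized to ACTB, GAPDH and POLR2A. Fitted in both directions against DMSO.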

[8] = read-out: Broad substrate specificity ATP-binding cassette transporter ABCG2 (Homo sapiens) (UniProt Q9UNQ0); test: LTEA_HepaRG_ABCG2: Life Technologies and Expression Analysis (LTEA) Assay for ABC Transporter (ABCG2) using HepaRG (AID 2283465); conditions: mRNA level, 48 h; actives raise or lower the signal
Method in brief: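 ABCG2 transcript was quantified by TaqMan qRT-PCR against three housekeeping genes in HepaRG cells. Cells were treated in duplicate for 48 h across an 8-point half-log series up to 100 uM, with 0.5% DMSO vehicle. Gain or loss versus DMSO was fit.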

[9] = read-out: ATP-citrate lyase (ACLY), ACLY (gene 47); test: LTEA_HepaRG_ACLY: Life Technologies and Expression Analysis (LTEA) Assay for ATP-citrate lyase (ACLY) using HepaRG (AID 2283466); conditions: mRNA level, 48 h; actives raise or lower the signal
Method in brief: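 ACLY mRNA quantified by qRT-PCR on Fluidigm arrays against three housekeeping genes, after 48 h chemical treatment of HepaRG cells (top concentration 100 uM, half-log steps, 0.5% DMSO vehicle). Up- or down-regulation fitted relative to DMSO.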

[10] = CEETOX_H295R_TESTO: CeeTox H295R High-throughput Steroidogenesis Assay for Testosterone (TESTO) (AID 2283457); conditions: actives raise or lower the signal;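 note: cells exposed to chemicals for 48 h before medium collection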
Method in brief: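 H295R adrenal cells, passage ≤10, exposed to chemicals for 48 h. Testosterone in medium measured by MTBE extraction and HPLC-MS/MS against a 7-point standard curve. Bidirectional fit versus DMSO; MTT viability checked in the same wells.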

Measured: AC50

Broad substrate specificity ATP-binding cassette transporter ABCG2 (Homo sapiens), sequence (Q9UNQ0 whole entry, looked up): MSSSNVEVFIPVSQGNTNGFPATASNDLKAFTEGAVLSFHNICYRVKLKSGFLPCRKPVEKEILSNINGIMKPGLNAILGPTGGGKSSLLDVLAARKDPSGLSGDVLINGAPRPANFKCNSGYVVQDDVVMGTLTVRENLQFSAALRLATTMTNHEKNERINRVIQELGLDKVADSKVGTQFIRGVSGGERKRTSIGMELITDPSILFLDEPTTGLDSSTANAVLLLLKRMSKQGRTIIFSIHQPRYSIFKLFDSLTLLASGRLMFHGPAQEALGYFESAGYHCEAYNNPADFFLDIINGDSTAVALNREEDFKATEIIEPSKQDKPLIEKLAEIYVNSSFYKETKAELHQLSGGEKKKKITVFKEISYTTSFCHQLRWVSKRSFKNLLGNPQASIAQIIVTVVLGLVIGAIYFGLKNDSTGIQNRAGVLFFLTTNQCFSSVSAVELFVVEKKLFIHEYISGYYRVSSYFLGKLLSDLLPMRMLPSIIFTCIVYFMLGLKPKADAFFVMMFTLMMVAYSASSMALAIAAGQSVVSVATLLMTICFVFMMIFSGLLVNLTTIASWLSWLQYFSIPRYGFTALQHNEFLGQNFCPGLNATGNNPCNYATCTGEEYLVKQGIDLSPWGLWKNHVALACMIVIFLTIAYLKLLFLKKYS

COc1cc(-c2ccc(N)c(OC)c2)ccc1N
active: [4] 50 µM | [6] 71.5 µM | [7] 50 µM | [8] 25 µM
inactive: [1] | [2] | [3] | [4] | [5] | [6] | [7] | [8] | [9]

O=[N+]([O-])c1ccc(O)c([N+](=O)[O-])c1
inactive: [1]
active: [2] 11.5 µM | [3] 28.8 µM | [4] 50 µM | [5] 12.4 µM | [6] 12.4 µM | [7] 13.3 µM | [8] 12.4 µM | [9] 4.2 µM

CC(=O)[O][Hg][c]1ccccc1
inactive: [4] | [8]
active: [1] 12.9 µM | [2] 16.3 µM | [3] 14.5 µM | [5] 13 µM | [6] 1.22 µM | [7] 27.2 µM | [9] 23.3 µM

NC(=O)O
not listed: [10]
inactive: all other assays above

ClCC(Cl)CCl
not listed: [10]
inactive: all other assays above

CC(C)(C)c1cc(O)ccc1O
not listed: [5] | [10]
inactive: all other assays above

CN(C)N=O
not listed: [10]
inactive: all other assays above

O=C(O)C(Cl)(Cl)Cl
not listed: [10]
inactive: all other assays above

CC(C)(c1ccccc1)c1ccc(O)c(C(C)(C)c2ccccc2)c1
active: [6] 43.1 µM | [7] 12.7 µM | [8] 36.2 µM
not listed: [10]
inactive: all other assays above

CCOP(=S)(OCC)Oc1nc(Cl)c(Cl)cc1Cl
active: [10] 62.6 µM
inactive: all other assays above

CC(C)(C)CC(C)(C)c1ccc(O)cc1
active: [2] 81.5 µM
not listed: [10]
inactive: all other assays above

CC12CC1(C)C(=O)N(c1cc(Cl)cc(Cl)c1)C2=O (stereo not drawn)
active: [10] 25.4 µM | [6] 6.92 µM
not listed: [2]
inactive: all other assays above

C=C(C)C(=O)[O][Sn]([CH2]CCC)([CH2]CCC)[CH2]CCC
active: [1] 1.98 µM | [2] 0.314 µM | [5] 3.06 µM | [6] 2.02 µM | [7] 3.35 µM | [8] 0.917 µM
inactive: [3] | [4] | [9]

C[C@]12CCC(=O)C[C@@H]1CC[C@@H]1[C@@H]2CC[C@]2(C)[C@@H](O)CC[C@@H]12
active: [2] 0.00162 µM | [6] 50 µM
not listed: [10]
inactive: all other assays above

O=C1C2(Cl)C3(Cl)C4(Cl)C(Cl)(Cl)C5(Cl)C3(Cl)C1(Cl)C5(Cl)C24Cl (stereo not drawn)
inactive: [2] | [6]
active: [1] 93.5 µM | [3] 93.2 µM | [4] 93 µM | [5] 92.7 µM | [7] 93.6 µM | [8] 15.8 µM | [9] 93.1 µM

CC(C)(OO)c1ccccc1
not listed: [10]
inactive: all other assays above
